This note sets out measurements from PubChem BioAssay (EPA / NIEHS).

Each structure is given as a SMILES string. Inconclusive results are not listed. Some compounds were tested as several samples or in several runs, with calls that do not always agree. Calls of active or inactive are those of the source. The calls were made as follows: active = hit-call score of the fitted dose curve at least 0.9, where 1 is the maximum; inconclusive = response in the unintended direction; inactive = score below 0.9.

Luciferin 4-monooxygenase (Photinus pyralis), sequence (P08659 whole entry, looked up): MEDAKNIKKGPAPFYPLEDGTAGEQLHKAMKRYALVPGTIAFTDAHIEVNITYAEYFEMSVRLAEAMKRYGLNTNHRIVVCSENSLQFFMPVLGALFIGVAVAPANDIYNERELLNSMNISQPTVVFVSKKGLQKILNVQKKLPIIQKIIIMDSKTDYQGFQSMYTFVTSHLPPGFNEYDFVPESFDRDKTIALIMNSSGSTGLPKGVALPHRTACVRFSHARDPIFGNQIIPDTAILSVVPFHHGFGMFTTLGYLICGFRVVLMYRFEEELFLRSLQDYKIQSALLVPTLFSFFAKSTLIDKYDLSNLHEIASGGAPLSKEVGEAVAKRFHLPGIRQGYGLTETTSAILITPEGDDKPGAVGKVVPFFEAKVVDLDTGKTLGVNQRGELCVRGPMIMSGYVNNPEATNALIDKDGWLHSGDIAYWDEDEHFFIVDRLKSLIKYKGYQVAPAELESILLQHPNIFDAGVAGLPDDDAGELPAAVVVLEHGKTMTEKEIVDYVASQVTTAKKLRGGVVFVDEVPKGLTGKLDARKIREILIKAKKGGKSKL

System in the first experiment: not listed separately
The experiment is described as follows: Tanguay_ZF_120hpf_ActivityScore_legacy: (Legacy) Oregon State University Tanguay Lab 120 Hour Post-fertilization zebrafish Assay Score for Activity (AID 2283742).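 As to AC50: dechorionated Tropical 5D wild-type zebrafish embryos held singly per well; static exposure from 6 hpf until 120 hpf at 28 °C.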 The method in brief: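 In this whole-embryo screen, dechorionated zebrafish were exposed from 6 hpf until 120 hpf at 28C under a 0.64% DMSO vehicle. Developmental malformations and death were recorded by brightfield microscopy as binary endpoints.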
As for `CC/C(=C(\c1ccccc1)c1ccc(OCCN(C)C)cc1)c1ccccc1`, the AC50 is 31.1 µM (active) and the result was inactive.

With `COC(=O)c1ccc(C(=O)OC)cc1`, the concentration at half-maximal activity (AC50) is 77.4 µM (active).

For `C[C@]12CC[C@@H]3c4ccc(O)cc4CC[C@H]3[C@@H]1CC[C@@H]2O`, the compound was called inactive.

As for `C=C(C)C(N)=O`, the result was inactive.

Consider `O=C(c1ccc(OCCN2CCCCC2)cc1)c1c(-c2ccc(O)cc2)sc2cc(O)ccc12`, for which the compound was classed as inactive.

In the case of `CCCCOCCOCCO`, the result was inactive.

Regarding `C#C[C@]1(O)CC[C@H]2[C@@H]3CCc4cc(O)ccc4[C@H]3CC[C@@]21C`, the compound was called inactive.

Another experiment deals with Luciferin 4-monooxygenase (Photinus pyralis) (UniProt P08659). Description: CCTE_Simmons_QuantiLum_inhib_2: CCTE's Firefly Luciferase Inhibition Assay, Simmons Lab (AID 2283767).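 As to AC50: potency for inhibitors that lower luciferase luminescence relative to DMSO.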 The method in brief:
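Cell-free QuantiLum luciferase, 5 ng/well; compounds 5 nM–87.5 uM final, 8 conc, 0.5% DMSO; 30 min, 37C, dark. Detection reagent (150 uM D-luciferin, 147 uM dATP, CoA, DTT, pH 7.8 final) injected per well, kinetic luminescence. Triplicate biological replicates.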
On to `CC/C(=C(\c1ccccc1)c1ccc(OCCN(C)C)cc1)c1ccccc1`, for which the result was inactive.

Regarding `CCCCCCCCCCCCS`, the compound was classed as inactive.

For the compound `O=Cc1ccccc1O`, the compound was classed as inactive.

`CCCc1ccc(O)cc1`: the compound was classed as inactive.

For the compound `CC(C)(C)c1cccc(O)c1`, the call was inactive.

Turning to `O=c1cc(-c2ccc(O)cc2)oc2cc(O)cc(O)c12`, the half-maximal activity concentration (AC50) is 7.35 µM (active).

With `CCc1cccc(O)c1`, the AC50 was 55.2 µM (active).

In the case of `C[C@]12CC[C@@H]3c4ccc(O)cc4CC[C@H]3[C@@H]1CC[C@@H]2O`, the result was inactive.

For `NC(N)=S`, the AC50 was 10.4 µM (active) and the outcome was inactive.

Take `O=C(O)CS`: the compound was classed as inactive.

In the case of `CC1=CCC(=C(C)C)CC1`, the result was inactive.

For the compound `c1ccc2scnc2c1`, the half-maximal activity concentration (AC50) was 31.7 µM (active) and the result was inactive.

As to `CCCCCCOc1ccc(O)cc1`, the half-maximal activity concentration (AC50) is 53.8 µM (active).

Turning to `[O-]/[N+](=N\O)c1ccccc1`, the concentration at half-maximal activity (AC50) is 31.7 µM (active).

Take `COc1ccccc1O`: the outcome was inactive.

As to `O=C(c1ccc(OCCN2CCCCC2)cc1)c1c(-c2ccc(O)cc2)sc2cc(O)ccc12`, the compound was classed as inactive.

`CCCCCCCCCCCCOCCOS(=O)(=O)O`: the result was inactive.

With `CN(C)C(=O)Nc1ccccc1`, the result was inactive.

On to `O=C(O)C1=NN(c2ccc(S(=O)(=O)O)cc2)C(=O)C1`, for which the compound was classed as inactive.

For the compound `CCCc1ccc(N)cc1`, the compound was called inactive.

As for `C#C[C@]1(O)CC[C@H]2[C@@H]3CCc4cc(O)ccc4[C@H]3CC[C@@]21C`, the outcome was inactive.

For `O=c1cc[nH]cc1`, the compound was classed as inactive.

In the case of `CCCCC/C=C\C=C\C(=O)OCC`, the compound was classed as inactive.

`CC(=O)OC/C=C(C)/C=C/C=C(C)/C=C/C1=C(C)CCCC1(C)C`: the compound was classed as inactive.

With `Cc1cccc(O)c1`, the compound was classed as inactive.

`CCC(C)(C)C1CCC(=O)CC1`: the call was inactive.

`CCCCCCCCOC(=O)c1ccc(O)cc1`: the compound was called inactive.

System in the next experiment: not listed separately
Description: ACEA_AR_agonist_AUC_viability: ACEA Biosciences xCELLigence Real-Time Cell Analysis on Androgen Receptor Agonism for Viability (AID 2283775).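 As to AC50: viability read 80 hours after compound addition.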 In short, it runs like this: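 Viability endpoint from xCELLigence impedance in 22Rv1 prostate cells at 80 h. Eight-point series, 100 uM maximum final.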
Regarding `CC/C(=C(\c1ccccc1)c1ccc(OCCN(C)C)cc1)c1ccccc1`, the AC50 is 10.4 µM (active).

For the compound `COC(=O)c1ccc(C(=O)OC)cc1`, the compound was classed as inactive.

For the compound `O=Cc1ccccc1O`, the outcome was inactive.

As for `CCCc1ccc(O)cc1`, the result was inactive.

For the compound `CC(C)(C)c1cccc(O)c1`, the result was inactive.

For `O=c1cc(-c2ccc(O)cc2)oc2cc(O)cc(O)c12`, the AC50 is 12.7 µM (active).

Turning to `CCc1cccc(O)c1`, the compound was called inactive.

For the compound `C[C@]12CC[C@@H]3c4ccc(O)cc4CC[C@H]3[C@@H]1CC[C@@H]2O`, the half-maximal activity concentration (AC50) is 0.05 µM (active) and the call was inactive.

Take `NC(N)=S`: the result was inactive.

Consider `C=C(C)C(N)=O`, for which the outcome was inactive.

Take `CC1=CCC(=C(C)C)CC1`: the compound was called inactive.

As to `c1ccc2scnc2c1`, the result was inactive.

On to `CCCCCCOc1ccc(O)cc1`, for which the concentration at half-maximal activity (AC50) was 10.9 µM (active).

Take `O=C(c1ccc(OCCN2CCCCC2)cc1)c1c(-c2ccc(O)cc2)sc2cc(O)ccc12`: the AC50 was 50 µM (active).

Consider `CCCCOCCOCCO`, for which the compound was called inactive.

As to `CN(C)C(=O)Nc1ccccc1`, the call was inactive.

Turning to `O=C(O)C1=NN(c2ccc(S(=O)(=O)O)cc2)C(=O)C1`, the half-maximal activity concentration (AC50) is 8.67 µM (active).

Consider `CCCc1ccc(N)cc1`, for which the compound was classed as inactive.

For the compound `C#C[C@]1(O)CC[C@H]2[C@@H]3CCc4cc(O)ccc4[C@H]3CC[C@@]21C`, the result was inactive.

With `Cc1cccc(O)c1`, the outcome was inactive.

For the compound `CCCCCCCCOC(=O)c1ccc(O)cc1`, the compound was classed as inactive.

System in the next experiment: not listed separately
The experiment is described as follows: ACEA_AR_antagonist_AUC_viability: ACEA Biosciences xCELLigence Real-Time Cell Analysis on Androgen Receptor Antagonism for Viability (AID 2283776).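 Also: area under impedance growth curve at 80 h after dosing as viability; hits lower the growth signal relative to DMSO meaning cytotoxicity.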 In short, it runs like this: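 22Rv1 human prostate cancer cells were seeded on electrode plates, monitored overnight, then exposed to eight 1:4 dilutions from 100 uM final. Impedance-based growth kinetics at 80 h gave an AUC viability endpoint normalized to DMSO.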
Turning to `CC/C(=C(\c1ccccc1)c1ccc(OCCN(C)C)cc1)c1ccccc1`, the half-maximal activity concentration (AC50) was 11 µM (active) and the compound was called inactive.

On to `CCCc1ccc(O)cc1`, for which the result was inactive.

Consider `CCc1cccc(O)c1`, for which the compound was called inactive.

Consider `C[C@]12CC[C@@H]3c4ccc(O)cc4CC[C@H]3[C@@H]1CC[C@@H]2O`, for which the concentration at half-maximal activity (AC50) is 85.9 µM (active) and the outcome was inactive.

Regarding `NC(N)=S`, the compound was classed as inactive.

Take `C=C(C)C(N)=O`: the outcome was inactive.

As usually defined, the AC50 is the concentration at which the activity in the assay is half-maximal.
